{
  "source": "the supplement of paper PMC4022240",
  "note": "± gives the standard deviation.",
  "data": [
    {"target": "T1, HaloTag-ATRX ADD domain (163-292)", "T1 chain": "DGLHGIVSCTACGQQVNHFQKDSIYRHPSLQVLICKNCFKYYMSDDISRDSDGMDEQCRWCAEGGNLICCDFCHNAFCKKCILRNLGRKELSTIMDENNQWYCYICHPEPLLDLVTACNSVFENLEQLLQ", "assay": "peptide microarray binding signal (635 nm), min-max normalized on array (fraction of array maximum); higher = stronger binding", "conditions": "peptide region: Unmod H2A variant; binder concentration: 50 nM", "method_in_brief": "(§1)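 Triplicate spots of histone 13-mer peptide–cellulose conjugates with a Cy3 tracer were printed on nitrocellulose and probed for 1 h at 4°C with biotin-labelled HaloTag reader fusions (10 nM to 1 μM) plus streptavidin-Alexa Fluor 647 or rabbit histone antibodies (1:10,000 to 1:2,000) plus anti-rabbit Alexa 647. An Axon GenePix 4000B read the 635 nm channel. Binding signal is the spot-triplicate mean intensity after min-max scaling within each library.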", "values": [
      {"binder": "RAKAKTRSSRAGL", "note": "[Unmod H2A variant R A K A K T R S S R A G L]", "peptide microarray binding signal": "0.0117 ± 0.00045"},
      {"binder": "KGNYSERVGAGAP", "note": "[Unmod H2A variant K G N Y S E R V G A G A P]", "peptide microarray binding signal": "0.019 ± 0.0052"},
      {"binder": "KGNYAERIGAGAP", "note": "[Unmod H2A variant K G N Y A E R I G A G A P]", "peptide microarray binding signal": "0.0345 ± 0.0048"},
      {"binder": "QGGKARAKAKTRS", "note": "[Unmod H2A variant Q G G K A R A K A K T R S]", "peptide microarray binding signal": "0.00784 ± 0.00021"}
    ]},
    {"target": "T1, HaloTag-ATRX ADD domain (163-292)", "assay": "peptide microarray binding signal (635 nm), min-max normalized on array (fraction of array maximum); higher = stronger binding", "conditions": "peptide region: Unmod H2A variant; binder concentration: 500 nM", "method_in_brief": "as §1", "values": [
      {"binder": "RAKAKTRSSRAGL", "note": "[Unmod H2A variant R A K A K T R S S R A G L]", "peptide microarray binding signal": "0.0611 ± 0.039"},
      {"binder": "KGNYSERVGAGAP", "note": "[Unmod H2A variant K G N Y S E R V G A G A P]", "peptide microarray binding signal": "0.0303 ± 0.012"},
      {"binder": "KGNYAERIGAGAP", "note": "[Unmod H2A variant K G N Y A E R I G A G A P]", "peptide microarray binding signal": "0.0994 ± 0.0054"},
      {"binder": "QGGKARAKAKTRS", "note": "[Unmod H2A variant Q G G K A R A K A K T R S]", "peptide microarray binding signal": "0.0153 ± 0.0011"}
    ]},
    {"target": "HaloTag-ING2 PHD (mouse Ing2 200-280)", "assay": "peptide microarray binding signal (635 nm), min-max normalized on array (fraction of array maximum); higher = stronger binding", "conditions": "peptide region: Unmod H2A variant; binder concentration: 10 nM", "method_in_brief": "as §1", "values": [
      {"binder": "RAKAKTRSSRAGL", "note": "[Unmod H2A variant R A K A K T R S S R A G L]", "peptide microarray binding signal": "0.00531 ± 0.00038"},
      {"binder": "KGNYSERVGAGAP", "note": "[Unmod H2A variant K G N Y S E R V G A G A P]", "peptide microarray binding signal": "0.00692 ± 0.0004"},
      {"binder": "KGNYAERIGAGAP", "note": "[Unmod H2A variant K G N Y A E R I G A G A P]", "peptide microarray binding signal": "0.0206 ± 0.00047"},
      {"binder": "QGGKARAKAKTRS", "note": "[Unmod H2A variant Q G G K A R A K A K T R S]", "peptide microarray binding signal": "0.00298 ± 0.00012"}
    ]},
    {"target": "HaloTag-ING2 PHD (mouse Ing2 200-280)", "assay": "peptide microarray binding signal (635 nm), min-max normalized on array (fraction of array maximum); higher = stronger binding", "conditions": "peptide region: Unmod H2A variant; binder concentration: 100 nM", "method_in_brief": "as §1", "values": [
      {"binder": "RAKAKTRSSRAGL", "note": "[Unmod H2A variant R A K A K T R S S R A G L]", "peptide microarray binding signal": "0.0242 ± 0.0082"},
      {"binder": "KGNYSERVGAGAP", "note": "[Unmod H2A variant K G N Y S E R V G A G A P]", "peptide microarray binding signal": "0.0104 ± 0.0025"},
      {"binder": "KGNYAERIGAGAP", "note": "[Unmod H2A variant K G N Y A E R I G A G A P]", "peptide microarray binding signal": "0.0279 ± 0.0038"},
      {"binder": "QGGKARAKAKTRS", "note": "[Unmod H2A variant Q G G K A R A K A K T R S]", "peptide microarray binding signal": "0.00496 ± 0.00036"}
    ]},
    {"target": "anti-H3K4me3 antibody ab8580", "assay": "peptide microarray binding signal (635 nm), min-max normalized on array (fraction of array maximum); higher = stronger binding", "conditions": "peptide region: Unmod H2A variant; binder concentration: 1:2,000 dilution", "method_in_brief": "as §1", "values": [
      {"binder": "RAKAKTRSSRAGL", "note": "[Unmod H2A variant R A K A K T R S S R A G L]", "peptide microarray binding signal": "0.00328 ± 0.00034"},
      {"binder": "KGNYSERVGAGAP", "note": "[Unmod H2A variant K G N Y S E R V G A G A P]", "peptide microarray binding signal": "0.00799 ± 0.00061"},
      {"binder": "KGNYAERIGAGAP", "note": "[Unmod H2A variant K G N Y A E R I G A G A P]", "peptide microarray binding signal": "0.00668 ± 0.0046"},
      {"binder": "QGGKARAKAKTRS", "note": "[Unmod H2A variant Q G G K A R A K A K T R S]", "peptide microarray binding signal": "0.00125 ± 0.00024"}
    ]},
    {"target": "anti-H3K4me3 antibody ab8580", "assay": "peptide microarray binding signal (635 nm), min-max normalized on array (fraction of array maximum); higher = stronger binding", "conditions": "peptide region: Unmod H2A variant; binder concentration: 1:10,000 dilution", "method_in_brief": "as §1", "values": [
      {"binder": "RAKAKTRSSRAGL", "note": "[Unmod H2A variant R A K A K T R S S R A G L]", "peptide microarray binding signal": "0.00165 ± 3.2e-05"},
      {"binder": "KGNYSERVGAGAP", "note": "[Unmod H2A variant K G N Y S E R V G A G A P]", "peptide microarray binding signal": "0.00223 ± 0.00022"},
      {"binder": "KGNYAERIGAGAP", "note": "[Unmod H2A variant K G N Y A E R I G A G A P]", "peptide microarray binding signal": "0.00953 ± 0.0009"},
      {"binder": "QGGKARAKAKTRS", "note": "[Unmod H2A variant Q G G K A R A K A K T R S]", "peptide microarray binding signal": "0.000685 ± 7.2e-06"}
    ]},
    {"target": "anti-H3K9me3 antibody ab8898", "assay": "peptide microarray binding signal (635 nm), min-max normalized on array (fraction of array maximum); higher = stronger binding", "conditions": "peptide region: Unmod H2A variant; binder concentration: 1:2,000 dilution", "method_in_brief": "as §1", "values": [
      {"binder": "RAKAKTRSSRAGL", "note": "[Unmod H2A variant R A K A K T R S S R A G L]", "peptide microarray binding signal": "0.000966 ± 0.00011"},
      {"binder": "KGNYSERVGAGAP", "note": "[Unmod H2A variant K G N Y S E R V G A G A P]", "peptide microarray binding signal": "0.00116 ± 9.9e-05"},
      {"binder": "KGNYAERIGAGAP", "note": "[Unmod H2A variant K G N Y A E R I G A G A P]", "peptide microarray binding signal": "0.005421 ± 1.8e-05"},
      {"binder": "QGGKARAKAKTRS", "note": "[Unmod H2A variant Q G G K A R A K A K T R S]", "peptide microarray binding signal": "0.000408 ± 1.4e-05"}
    ]},
    {"target": "anti-H3K9me3 antibody ab8898", "assay": "peptide microarray binding signal (635 nm), min-max normalized on array (fraction of array maximum); higher = stronger binding", "conditions": "peptide region: Unmod H2A variant; binder concentration: 1:10,000 dilution", "method_in_brief": "as §1", "values": [
      {"binder": "RAKAKTRSSRAGL", "note": "[Unmod H2A variant R A K A K T R S S R A G L]", "peptide microarray binding signal": "0.0011 ± 1.1e-05"},
      {"binder": "KGNYSERVGAGAP", "note": "[Unmod H2A variant K G N Y S E R V G A G A P]", "peptide microarray binding signal": "0.00115 ± 5.3e-05"},
      {"binder": "KGNYAERIGAGAP", "note": "[Unmod H2A variant K G N Y A E R I G A G A P]", "peptide microarray binding signal": "0.00611 ± 0.0016"},
      {"binder": "QGGKARAKAKTRS", "note": "[Unmod H2A variant Q G G K A R A K A K T R S]", "peptide microarray binding signal": "0.000404 ± 4.4e-06"}
    ]},
    {"target": "T1, HaloTag-ATRX ADD domain (163-292)", "assay": "peptide microarray binding signal (635 nm), min-max normalized on array (fraction of array maximum); higher = stronger binding", "conditions": "peptide region: Unmod H1 variant; binder concentration: 50 nM", "method_in_brief": "as §1", "values": [
      {"binder": "PKKAKAAKPKKAP", "note": "[Unmod H1 variant P K K A K A A K P K K A P]", "peptide microarray binding signal": "0.009 ± 0.00089"}
    ]},
    {"target": "T1, HaloTag-ATRX ADD domain (163-292)", "assay": "peptide microarray binding signal (635 nm), min-max normalized on array (fraction of array maximum); higher = stronger binding", "conditions": "peptide region: Unmod H1 variant; binder concentration: 500 nM", "method_in_brief": "as §1", "values": [
      {"binder": "PKKAKAAKPKKAP", "note": "[Unmod H1 variant P K K A K A A K P K K A P]", "peptide microarray binding signal": "0.01 ± 0.00062"}
    ]},
    {"target": "HaloTag-ING2 PHD (mouse Ing2 200-280)", "assay": "peptide microarray binding signal (635 nm), min-max normalized on array (fraction of array maximum); higher = stronger binding", "conditions": "peptide region: Unmod H1 variant; binder concentration: 10 nM", "method_in_brief": "as §1", "values": [
      {"binder": "PKKAKAAKPKKAP", "note": "[Unmod H1 variant P K K A K A A K P K K A P]", "peptide microarray binding signal": "0.00424 ± 0.00016"}
    ]},
    {"target": "HaloTag-ING2 PHD (mouse Ing2 200-280)", "assay": "peptide microarray binding signal (635 nm), min-max normalized on array (fraction of array maximum); higher = stronger binding", "conditions": "peptide region: Unmod H1 variant; binder concentration: 100 nM", "method_in_brief": "as §1", "values": [
      {"binder": "PKKAKAAKPKKAP", "note": "[Unmod H1 variant P K K A K A A K P K K A P]", "peptide microarray binding signal": "0.00751 ± 0.00063"}
    ]},
    {"target": "anti-H3K4me3 antibody ab8580", "assay": "peptide microarray binding signal (635 nm), min-max normalized on array (fraction of array maximum); higher = stronger binding", "conditions": "peptide region: Unmod H1 variant; binder concentration: 1:2,000 dilution", "method_in_brief": "as §1", "values": [
      {"binder": "PKKAKAAKPKKAP", "note": "[Unmod H1 variant P K K A K A A K P K K A P]", "peptide microarray binding signal": "0.0006985 ± 6.5e-06"}
    ]},
    {"target": "anti-H3K4me3 antibody ab8580", "assay": "peptide microarray binding signal (635 nm), min-max normalized on array (fraction of array maximum); higher = stronger binding", "conditions": "peptide region: Unmod H1 variant; binder concentration: 1:10,000 dilution", "method_in_brief": "as §1", "values": [
      {"binder": "PKKAKAAKPKKAP", "note": "[Unmod H1 variant P K K A K A A K P K K A P]", "peptide microarray binding signal": "0.00171 ± 3.3e-05"}
    ]},
    {"target": "anti-H3K9me3 antibody ab8898", "assay": "peptide microarray binding signal (635 nm), min-max normalized on array (fraction of array maximum); higher = stronger binding", "conditions": "peptide region: Unmod H1 variant; binder concentration: 1:2,000 dilution", "method_in_brief": "as §1", "values": [
      {"binder": "PKKAKAAKPKKAP", "note": "[Unmod H1 variant P K K A K A A K P K K A P]", "peptide microarray binding signal": "0.000589 ± 9.4e-06"}
    ]},
    {"target": "anti-H3K9me3 antibody ab8898", "assay": "peptide microarray binding signal (635 nm), min-max normalized on array (fraction of array maximum); higher = stronger binding", "conditions": "peptide region: Unmod H1 variant; binder concentration: 1:10,000 dilution", "method_in_brief": "as §1", "values": [
      {"binder": "PKKAKAAKPKKAP", "note": "[Unmod H1 variant P K K A K A A K P K K A P]", "peptide microarray binding signal": "0.00773 ± 0.0051"}
    ]}
  ]
}
